Unmarked numbers belong to inactive results. Activity calls are given as the source filed them.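 The calls were made as follows: active = mean inhibition above 46.68%, the untreated control wells mean plus 3 SD; inactive = the rest.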
Target: Nuclear receptor coactivator 1 (Homo sapiens) (UniProt Q15788)
Test: NCOA1 GAL4-fusion reporter inhibition – cell-based, luminescence, quadruplicate, confirmation (AID 588820);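 also: 0% = DMSO wells and 100% = gossypol 36 µM treated wells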
Settings: HEK293 GAL4-SRC1 luciferase reporter, at 3.6 µM, stronger effect = higher value

Nuclear receptor coactivator 1 (Homo sapiens), sequence (Q15788 whole entry, looked up, the tested form may be a part): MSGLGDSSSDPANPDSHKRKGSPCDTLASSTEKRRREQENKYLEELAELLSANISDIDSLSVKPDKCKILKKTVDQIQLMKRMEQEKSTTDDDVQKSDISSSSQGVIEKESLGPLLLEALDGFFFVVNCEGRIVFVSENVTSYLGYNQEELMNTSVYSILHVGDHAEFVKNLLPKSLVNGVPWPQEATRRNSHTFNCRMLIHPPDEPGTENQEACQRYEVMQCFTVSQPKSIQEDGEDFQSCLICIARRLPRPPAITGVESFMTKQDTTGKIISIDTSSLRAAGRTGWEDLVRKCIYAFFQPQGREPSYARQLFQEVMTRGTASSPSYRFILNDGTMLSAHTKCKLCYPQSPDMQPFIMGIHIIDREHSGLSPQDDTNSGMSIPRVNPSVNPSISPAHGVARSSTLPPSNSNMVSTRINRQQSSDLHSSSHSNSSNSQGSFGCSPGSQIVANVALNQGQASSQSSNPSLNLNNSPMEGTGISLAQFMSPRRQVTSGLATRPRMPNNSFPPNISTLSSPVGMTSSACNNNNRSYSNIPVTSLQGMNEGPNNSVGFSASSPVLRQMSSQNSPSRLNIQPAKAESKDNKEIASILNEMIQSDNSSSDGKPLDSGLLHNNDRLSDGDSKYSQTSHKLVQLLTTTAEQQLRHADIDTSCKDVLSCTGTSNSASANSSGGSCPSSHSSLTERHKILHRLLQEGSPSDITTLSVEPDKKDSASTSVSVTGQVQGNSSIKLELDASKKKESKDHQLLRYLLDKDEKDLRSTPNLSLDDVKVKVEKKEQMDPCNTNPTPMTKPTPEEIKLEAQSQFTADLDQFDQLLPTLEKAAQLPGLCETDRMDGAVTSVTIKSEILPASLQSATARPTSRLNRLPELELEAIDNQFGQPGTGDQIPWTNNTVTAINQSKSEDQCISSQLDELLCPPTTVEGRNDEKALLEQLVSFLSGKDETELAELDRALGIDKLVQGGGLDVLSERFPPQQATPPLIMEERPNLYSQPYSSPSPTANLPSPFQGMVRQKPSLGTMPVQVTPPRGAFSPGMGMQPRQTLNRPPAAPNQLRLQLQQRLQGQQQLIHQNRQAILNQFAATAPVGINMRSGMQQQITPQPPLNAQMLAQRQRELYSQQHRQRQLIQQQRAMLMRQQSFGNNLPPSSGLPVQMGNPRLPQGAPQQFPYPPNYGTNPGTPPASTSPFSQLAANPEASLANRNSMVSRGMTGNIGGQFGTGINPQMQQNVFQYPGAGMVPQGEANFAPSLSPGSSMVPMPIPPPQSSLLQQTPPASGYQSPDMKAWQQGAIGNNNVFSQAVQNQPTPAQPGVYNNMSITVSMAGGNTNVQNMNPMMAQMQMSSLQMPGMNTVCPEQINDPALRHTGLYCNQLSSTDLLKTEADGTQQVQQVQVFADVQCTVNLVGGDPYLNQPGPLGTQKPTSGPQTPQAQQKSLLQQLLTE

SMILES | inhibition
O=C(CSc1n[nH]c(-c2cccnc2)n1)Nc1ccc([N+](=O)[O-])cc1 | -26.9%
COc1ccc(C2c3cc(OC)c(OC)cc3CCN2S(C)(=O)=O)cc1OC (stereo not given) | 9.85%
CCC(C)c1ccc(S(=O)(=O)Nc2cccnc2)cc1 (stereo not given) | -9.79%
COc1cc(C(=O)NCCOc2cc(C)ccc2C(C)C)cc(OC)c1OC | -14.4%
COc1ccc(S(=O)(=O)Nc2ccc(F)c(Cl)c2)cc1OC | -9.19%
Cc1cnc(C(=O)Nc2cccc3cccnc23)cn1 | -34.4%
CCCCC(=O)Nc1cccn2ncnc12 | 24.7%
CC1CCCCN1c1ncnc2ccccc12 (stereo not given) | 18.5%
CCCCC(=O)NC(c1ccc(N(CC)CC)cc1)c1ccc2cccnc2c1O (stereo not given) | 69.3% (active)
CCOC(=O)C(=O)NNc1ccc(F)cc1 | -25.9%
Cc1cccc(C)c1NC(=O)C1(C)CCC(=O)N1c1cc(C(C)(C)C)nn1C (stereo not given) | -13.6%
CCNC(=O)C1(C)CCN(C(=O)c2ccc(F)cc2Cl)C1 (stereo not given) | 4.79%
Cc1ccc(C2C3=C(CC(C)(C)CC3=O)OC3=C2C(=O)CC(C)(C)C3)cc1 | 0%
COc1ccc(-c2cc(=O)oc3c(C)c(O)c(CN(C)C)cc23)cc1 | 17.5%
N#Cc1c(-c2ccccc2)c(C#N)c2nc3ccccc3n2c1N | 15.8%
c1ccc(-c2cn(-c3ccccc3)c3ncnc(N4CCCCC4)c23)cc1 | 1.38%
C=CCSc1nnc(-c2cc(C(C)(C)C)nn2Cc2ccc(F)cc2)n1C | 1.92%
CCc1ccc(CN(C)C(=O)C2CCC(=O)N(CC3CCCCC3)C2)cc1 (stereo not given) | -5.12%
Cc1cc(C(=O)OCC(=O)N2CC(C)OC(C)C2)c(C)n1-c1ccccc1 (stereo not given) | -17%
Cc1cc2nc(C3CCCCC3)c(Cc3cccc(F)c3)n2c(C)c1Br | 4.23%

SMILES | inhibition
Cc1nn(Cc2cccc(F)c2)c(C)c1NC(=O)c1ccc(COc2ccccc2Cl)cc1 | 31.2%
COc1cccc(CNc2nc3cc(-c4ccsc4)sc3c(=O)n2C)c1OC | -0.05%
CN(C)C(=O)c1cccc(-c2cnc3cccnn23)c1 | -7.49%
O=C(COC(=O)COc1ccccc1)NCCc1ccccc1 | -16.7%
Cc1csc(NC(=O)c2cc(-c3ccccc3)nc3ccccc23)n1 | 7.56%
CCC(NC(=O)NC1CCCCC1)c1ccccc1 (stereo not given) | -16%
O=C(CCC(=O)Nc1ccc(Br)cc1)N/N=C/c1ccccc1O | 29.2%
CC1CC(C)CN(c2ncc3c(n2)CC(c2ccc(Cl)cc2)CC3=O)C1 (stereo not given) | -7.75%
COc1ccccc1CNC(=O)Cn1nnnc1CN(C)C(C)C | -0.61%
CCC(C)C(=O)Nc1nc(C)c(-c2csc(Nc3cc(Cl)ccc3OC)n2)s1 (stereo not given) | -14.5%
O=C(NCc1ccncc1)C1CCCN(S(=O)(=O)c2ccc(Br)cc2)C1 (stereo not given) | -1.35%
COc1ccc2c(c1)-c1c(ssc1=S)C(C)(C)N2C(=O)CSC1=NCCS1 | 24.9%
Cc1ccc(S(=O)(=O)NNC2=NS(=O)(=O)c3ccccc32)c(C)c1 | -17.6%
COc1cc(OC)cc(C(=O)NNC(=O)c2ccccn2)c1 | 10.7%
C=CCn1c(Oc2ccccc2F)nc2c1c(=O)n(C)c(=O)n2C | 46.6%
Cc1ccc(-c2nc(-c3ccccc3)no2)c(Cl)c1 | -51.6%
Cc1ccc(S(=O)(=O)N2[C@@H](c3cccc(Cl)c3)C(C(=O)OC(C)(C)C)=CC[C@H]2c2ccc(C(C)C)cc2)cc1 | 0.74%
COc1ccc(OCCN2CCN(C(=O)c3ccc(OC(F)F)c(OC)c3)CC2)cc1 | 2.42%
COc1ccc(C(O)(C(C)C)C(CN2CCOCC2)c2ccc(Cl)cc2)cc1 (stereo not given) | 16.2%
COc1cc(C(=O)NC(=S)NNC(=O)c2cnccn2)cc(OC)c1OC | 19.6%

From PubChem BioAssay
